# Results as given in the supplement of paper PMC8728848.
# The entries come from a sample that favours the strongest signals as a whole.
# B1: SP16664D-bth-476-27-476 (Bacteroides thetaiotaomicron) (protein)
# chain: DDLEVGKNIDESAYSGIYENNAYLRDGKSNLVSKVVELHGETYATTVKMGLSKTPNTATSAKVKIDAAYLETYNKAHNTDFALYPQDLVTFANEGILTVNANTKSAEVEMTIRAGEGLQEDKTYAIPVAISDQSSDITIKDEDAKHCIYLVKDMRNAGDAYKGEGVMQGYLFFEVNDVNPLNTLSFQLENGKLLWDVVVLFAANINYDAEAGRPRVQCNPNVQYLLDNNETLLQPLRRRGVKVLLGLLGNHDITGLAQLSEQGAKDFAREVAQYCKAYNLDGVNYDDEYSNSPDLSNPSLTNPSTAAAARLCYETKQAMPDKLVTVFDWGQMYGVATVDGVDAKEWIDIVVANYGSAAYPIGQMTKKQCSGISMEFNLGGGGSLSASKAQSMIDGGYGWFMGFAPSPAKYGSVFSRLQGGGEVLYGSNVAAPTIFYKKNDPTPYKYPDDL
# Columns and labels:
# Test in all cases: glycan array binding signal (z-score within array); higher = stronger binding
# Details in all cases: glycan notation: IUPAC condensed, linker removed
# [1] = target: Fuc(a1-2)Gal
# Outline: (§1)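 From the Consortium for Functional Glycomics database, 3228 arrays were curated, keeping only those whose protein sequence was available. Binding is given as a within-array Z-score averaged across arrays sharing a protein sequence and across linkers. Negative Z-scores can be read as non-binding.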
# [2] = target: Fuc(a1-2)Gal(b1-4)Glc6S
# Outline: as §1
# [3] = target: Fuc(a1-2)Gal(b1-4)GlcNAc(b1-2)Man(a1-3)[Fuc(a1-2)Gal(b1-4)GlcNAc(b1-2)Man(a1-6)]Man(b1-4)GlcNAc(b1-4)[Fuc(a1-6)]GlcNAc
# Outline: as §1
# [4] = target: Fuc(a1-2)Gal(b1-4)GlcNAc(b1-3)GalNAc
# Outline: as §1
# [5] = target: Fuc(a1-2)Gal(b1-4)[Fuc(a1-3)]GlcNAc(b1-3)GalNAc
# Outline: as §1
# [6] = target: Fuc(a1-2)Gal(b1-4)[Fuc(a1-3)]GlcNAc(b1-3)[Neu5Ac(a2-6)Gal(b1-4)GlcNAc(b1-6)]Gal(b1-4)Glc
# Outline: as §1
# [7] = target: Fuc(a1-2)[Gal(a1-3)]Gal(b1-4)GlcNAc(b1-6)GalNAc
# Outline: as §1
# [8] = target: Fuc(a1-2)[Gal(a1-3)]Gal(b1-4)[Fuc(a1-3)]Glc
# Outline: as §1
# [9] = target: Fuc(a1-2)[GalNAc(a1-3)]Gal
# Outline: as §1
# [10] = target: Fuc(a1-3)[Gal(b1-4)]GlcNAc(b1-2)Man(a1-3)[Fuc(a1-3)[Gal(b1-4)]GlcNAc(b1-2)Man(a1-6)]Man(b1-4)GlcNAc(b1-4)GlcNAc
# Outline: as §1
# [11] = target: Fuc(a1-3)[Gal(b1-4)]GlcNAc(b1-2)Man(a1-3)[Fuc(a1-3)[Gal(b1-4)]GlcNAc(b1-2)Man(a1-6)]Man(b1-4)GlcNAc(b1-4)[Fuc(a1-6)]GlcNAc
# Outline: as §1
# [12] = target: Fuc(a1-3)[Gal3S(b1-4)]GlcNAc
# Outline: as §1
# [13] = target: Fuc(a1-4)GlcNAc
# Outline: as §1
# [14] = target: Fuc(b1-3)GlcNAc
# Outline: as §1
# [15] = target: Gal(a1-3)Gal(b1-3)GlcNAc
# Outline: as §1
# [16] = target: Gal(a1-3)Gal(b1-3)GlcNAc(b1-3)GalNAc
# Outline: as §1
# [17] = target: Gal(a1-3)Gal(b1-4)Glc
# Outline: as §1
# [18] = target: Gal(a1-3)Gal(b1-4)GlcNAc
# Outline: as §1
# [19] = target: Gal(a1-3)Gal(b1-4)GlcNAc(b1-3)GalNAc
# Outline: as §1
# [20] = target: Gal(a1-4)Gal(b1-4)GlcNAc
# Outline: as §1
# [21] = target: Gal(b1-3)GlcNAc(b1-3)Gal(b1-4)GlcNAc(b1-3)Gal(b1-4)GlcNAc(b1-2)[Gal(b1-3)GlcNAc(b1-3)Gal(b1-4)GlcNAc(b1-3)Gal(b1-4)GlcNAc(b1-6)]Man(a1-6)[Gal(b1-3)GlcNAc(b1-3)Gal(b1-4)GlcNAc(b1-3)Gal(b1-4)GlcNAc(b1-2)Man(a1-3)]Man(b1-4)GlcNAc(b1-4)[Fuc(a1-6)]GlcNAc
# Outline: as §1
# [22] = target: Gal(b1-3)GlcNAc(b1-3)GalNAc
# Outline: as §1
# [23] = target: Gal(b1-3)[Fuc(a1-4)]GlcNAc(b1-2)Man(a1-3)[Gal(b1-3)[Fuc(a1-4)]GlcNAc(b1-2)Man(a1-6)]Man(b1-4)GlcNAc(b1-4)[Fuc(a1-6)]GlcNAc
# Outline: as §1
# [24] = target: Gal(b1-3)[Fuc(a1-4)]GlcNAc(b1-3)Gal(b1-3)[Fuc(a1-4)]GlcNAc
# Outline: as §1
# [25] = target: Gal(b1-4)Glc
# Outline: as §1
# [26] = target: Gal(b1-4)GlcNAc(b1-3)Gal(b1-4)GlcNAc(b1-3)Gal(b1-4)GlcNAc
# Outline: as §1
# [27] = target: Gal(b1-4)GlcNAc(b1-3)Gal(b1-4)GlcNAc(b1-3)Gal(b1-4)GlcNAc(b1-2)[Gal(b1-4)GlcNAc(b1-3)Gal(b1-4)GlcNAc(b1-3)Gal(b1-4)GlcNAc(b1-6)]Man(a1-6)[Gal(b1-4)GlcNAc(b1-3)Gal(b1-4)GlcNAc(b1-3)Gal(b1-4)GlcNAc(b1-2)Man(a1-3)]Man(b1-4)GlcNAc(b1-4)[Fuc(a1-6)]GlcNAc
# Outline: as §1
# [28] = target: Gal(b1-4)GlcNAc(b1-3)Gal(b1-4)GlcNAc(b1-3)Gal(b1-4)GlcNAc(b1-3)Gal(b1-4)GlcNAc(b1-3)Gal(b1-4)GlcNAc(b1-2)Man(a1-3)[Gal(b1-4)GlcNAc(b1-3)Gal(b1-4)GlcNAc(b1-3)Gal(b1-4)GlcNAc(b1-3)Gal(b1-4)GlcNAc(b1-3)Gal(b1-4)GlcNAc(b1-2)Man(a1-6)]Man(b1-4)GlcNAc(b1-4)[Fuc(a1-6)]GlcNAc
# Outline: as §1
# [29] = target: Gal(b1-4)GlcNAc(b1-3)Gal(b1-4)GlcNAc(b1-3)GalNAc
# Outline: as §1
# [30] = target: Gal(b1-4)GlcNAc(b1-3)Gal(b1-4)GlcNAc(b1-3)[Gal(b1-4)GlcNAc(b1-3)Gal(b1-4)GlcNAc(b1-6)]GalNAc
# Outline: as §1
# [31] = target: Gal(b1-4)GlcNAc(b1-6)GalNAc
# Outline: as §1
# [32] = target: Gal6S(b1-4)Glc6S
# Outline: as §1
# [33] = target: GalNAc(b1-3)Gal
# Outline: as §1
# [34] = target: GalNAc3S(b1-4)GlcNAc
# Outline: as §1
# [35] = target: GlcA(b1-3)GlcNAc
# Outline: as §1
# [36] = target: GlcNAc(a1-4)Gal(b1-4)GlcNAc(b1-3)Gal(b1-4)GlcNAc
# Outline: as §1
# [37] = target: GlcNAc(a1-4)Gal(b1-4)GlcNAc(b1-3)Gal(b1-4)GlcNAc(b1-3)Gal(b1-4)GlcNAc
# Outline: as §1
# [38] = target: GlcNAc(b1-3)Gal(b1-4)GlcNAc(b1-3)Gal(b1-4)GlcNAc
# Outline: as §1
# [39] = target: GlcNAc(b1-3)Gal(b1-4)GlcNAc(b1-3)Gal(b1-4)GlcNAc(b1-3)Gal(b1-4)GlcNAc(b1-2)Man(a1-3)[GlcNAc(b1-3)Gal(b1-4)GlcNAc(b1-3)Gal(b1-4)GlcNAc(b1-3)Gal(b1-4)GlcNAc(b1-2)Man(a1-6)]Man(b1-4)GlcNAc(b1-4)[Fuc(a1-6)]GlcNAc
# Outline: as §1
# [40] = target: GlcNAc(b1-3)[GlcNAc(b1-6)]Gal(b1-4)GlcNAc
# Outline: as §1
# [41] = target: Neu5Ac(a2-3)Gal
# Outline: as §1
# [42] = target: Neu5Ac(a2-3)Gal(b1-3)GalNAc6S
# Outline: as §1
# [43] = target: Neu5Ac(a2-3)Gal(b1-4)GlcNAc(b1-3)Gal(b1-4)[Fuc(a1-3)]GlcNAc
# Outline: as §1
# [44] = target: Neu5Ac(a2-3)Gal(b1-4)[Fuc(a1-3)]GlcNAc(b1-3)GalNAc
# Outline: as §1
# [45] = target: Neu5Ac(a2-3)Gal(b1-4)[Fuc(a1-3)]GlcNAc(b1-6)[Gal(b1-3)]GalNAc
# Outline: as §1
# [46] = target: Neu5Ac(a2-6)Gal(b1-4)GlcNAc(b1-2)Man
# Outline: as §1
# [47] = target: Neu5Ac(a2-6)Gal(b1-4)GlcNAc(b1-2)Man(a1-3)Man(b1-4)GlcNAc(b1-4)GlcNAc
# Outline: as §1
# [48] = target: Neu5Ac(a2-6)Gal(b1-4)GlcNAc(b1-2)Man(a1-3)[Gal(b1-4)GlcNAc(b1-2)Man(a1-6)]Man(b1-4)GlcNAc(b1-4)GlcNAc
# Outline: as §1
# [49] = target: Neu5Ac(a2-6)Gal(b1-4)GlcNAc(b1-2)Man(a1-6)[Man(a1-3)]Man(b1-4)GlcNAc(b1-4)GlcNAc
# Outline: as §1
# [50] = target: Neu5Ac(a2-6)Gal(b1-4)GlcNAc(b1-2)[Neu5Ac(a2-6)Gal(b1-4)GlcNAc(b1-4)]Man(a1-3)[GlcNAc(b1-4)][Neu5Ac(a2-6)Gal(b1-4)GlcNAc(b1-2)[Neu5Ac(a2-6)Gal(b1-4)GlcNAc(b1-6)]Man(a1-6)]Man(b1-4)GlcNAc(b1-4)GlcNAc
# Outline: as §1
# [51] = target: Neu5Ac(a2-6)Gal(b1-4)GlcNAc(b1-3)Gal(b1-4)GlcNAc(b1-2)Man(a1-3)[Neu5Ac(a2-6)Gal(b1-4)GlcNAc(b1-3)Gal(b1-4)GlcNAc(b1-2)Man(a1-6)]GalNAc
# Outline: as §1
# [52] = target: Neu5Ac(a2-6)Gal(b1-4)GlcNAc(b1-6)[Gal(b1-3)GlcNAc(b1-3)]Gal(b1-4)Glc
# Outline: as §1
# [53] = target: Neu5Ac(a2-6)GalNAc
# Outline: as §1
# [54] = target: Neu5Ac(a2-6)GalNAc(b1-4)GlcNAc6S
# Outline: as §1
# [55] = target: Neu5Ac(a2-8)Neu5Ac(a2-8)Neu5Ac(a2-3)[GalNAc(b1-4)]Gal(b1-4)Glc
# Outline: as §1
# [56] = target: Neu5Gc(a2-8)Neu5Ac(a2-3)Gal(b1-4)GlcNAc
# Outline: as §1
binder,measurement,setting,value
B1,glycan array binding signal (z-score),[1],-0.249
same,glycan array binding signal (z-score),[2],0.006
same,glycan array binding signal (z-score),[3],0.161
same,glycan array binding signal (z-score),[4],-0.244
same,glycan array binding signal (z-score),[5],0.134
same,glycan array binding signal (z-score),[6],-0.167
same,glycan array binding signal (z-score),[7],0.007
same,glycan array binding signal (z-score),[8],-0.184
same,glycan array binding signal (z-score),[9],-0.152
same,glycan array binding signal (z-score),[10],0.013
same,glycan array binding signal (z-score),[11],3.02
same,glycan array binding signal (z-score),[12],-0.196
same,glycan array binding signal (z-score),[13],5.19
same,glycan array binding signal (z-score),[14],-0.141
same,glycan array binding signal (z-score),[15],0.314
same,glycan array binding signal (z-score),[16],-0.337
same,glycan array binding signal (z-score),[17],-0.117
same,glycan array binding signal (z-score),[18],-0.212
same,glycan array binding signal (z-score),[19],-0.12
same,glycan array binding signal (z-score),[20],-0.17
same,glycan array binding signal (z-score),[21],0.144
same,glycan array binding signal (z-score),[22],0.061
same,glycan array binding signal (z-score),[23],0.054
same,glycan array binding signal (z-score),[24],1.49
same,glycan array binding signal (z-score),[25],-0.258
same,glycan array binding signal (z-score),[26],0.004
same,glycan array binding signal (z-score),[27],1.01
same,glycan array binding signal (z-score),[28],20
same,glycan array binding signal (z-score),[29],-0.091
same,glycan array binding signal (z-score),[30],-0.045
same,glycan array binding signal (z-score),[31],-0.123
same,glycan array binding signal (z-score),[32],0.344
same,glycan array binding signal (z-score),[33],-0.159
same,glycan array binding signal (z-score),[34],-0.345
same,glycan array binding signal (z-score),[35],-0.153
same,glycan array binding signal (z-score),[36],-0.259
same,glycan array binding signal (z-score),[37],-0.185
same,glycan array binding signal (z-score),[38],0.054
same,glycan array binding signal (z-score),[39],-0.18
same,glycan array binding signal (z-score),[40],-0.212
same,glycan array binding signal (z-score),[41],-0.156
same,glycan array binding signal (z-score),[42],-0.227
same,glycan array binding signal (z-score),[43],0.058
same,glycan array binding signal (z-score),[44],0.765
same,glycan array binding signal (z-score),[45],9.86
same,glycan array binding signal (z-score),[46],-0.235
same,glycan array binding signal (z-score),[47],-0.117
same,glycan array binding signal (z-score),[48],2.55
same,glycan array binding signal (z-score),[49],3.75
same,glycan array binding signal (z-score),[50],2.38
same,glycan array binding signal (z-score),[51],1.28
same,glycan array binding signal (z-score),[52],-0.349
same,glycan array binding signal (z-score),[53],-0.006
same,glycan array binding signal (z-score),[54],-0.065
same,glycan array binding signal (z-score),[55],2.53
same,glycan array binding signal (z-score),[56],-0.114
